For 50 compounds, Percent Effect results are on record in ChEMBL document CHEMBL3988442, “University of Dundee, Small-Polar-MMV Screening Library” (2021).

The target of assay [1] is T1, Aspartate--tRNA(Asp/Asn) ligase (Mycobacterium tuberculosis (strain ATCC 25618 / H37Rv)) (UniProt P9WFW3). Further: in the data most compounds retested in dose-response had high values.
T1 sequence (whole entry): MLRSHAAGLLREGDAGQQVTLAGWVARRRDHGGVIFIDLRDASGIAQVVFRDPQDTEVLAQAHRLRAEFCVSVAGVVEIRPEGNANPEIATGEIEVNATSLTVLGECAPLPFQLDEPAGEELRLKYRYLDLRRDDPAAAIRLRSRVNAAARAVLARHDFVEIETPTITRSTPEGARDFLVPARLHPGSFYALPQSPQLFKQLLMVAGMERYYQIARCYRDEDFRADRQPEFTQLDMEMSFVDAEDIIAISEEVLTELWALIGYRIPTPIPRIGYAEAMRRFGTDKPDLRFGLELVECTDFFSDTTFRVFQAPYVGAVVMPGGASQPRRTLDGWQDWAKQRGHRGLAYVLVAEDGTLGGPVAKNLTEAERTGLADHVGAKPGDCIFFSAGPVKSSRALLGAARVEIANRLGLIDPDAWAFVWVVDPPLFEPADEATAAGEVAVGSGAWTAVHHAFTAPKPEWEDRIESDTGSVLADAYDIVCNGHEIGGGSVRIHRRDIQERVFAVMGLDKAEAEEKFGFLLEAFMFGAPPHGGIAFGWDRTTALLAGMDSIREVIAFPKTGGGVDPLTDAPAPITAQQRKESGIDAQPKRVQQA
The assay can be described thus: Assay for Asp RNA synthetase-1 from Mycobacterium tuberculosis. The class given is functional. Details: scale not given: direction of the effect not stated beside the values. Conditions: 30 µM.

In assay [2] the target is Shiga toxin 2 (Escherichia coli O157:H7) (UniProt P09385+P09386). The assay can be described thus: E. coli 0.157:H7 Shiga Toxin SOP - stx2 screening assay. Format: functional. Details: scale not given: direction of the effect not stated beside the values. Conditions: 30 µM.

Regarding `Cc1nc(N2CCCCC2)ncc1C(=O)N1CC(C)(C)[C@@](C)(O)C1`, the Percent Effect in assay [1] was found to be 4.7%; in assay [2] it was 3.19%.
The matching figures for `O=C(NCCn1ccc(-c2ccccn2)n1)C1CC1`: 2.14% and -6.67%.
On to `O=C(CCc1nc2cccnc2[nH]1)NCc1ccc2c(c1)OCO2`, for which the Percent Effect was 0.0581% in assay [1] and -41.8% in assay [2].
The matching figures for `Cc1cc(C)c(CNC(=O)N2CCCC2c2ccccc2)c(=O)[nH]1` (stereo not given): -3.97% and -21.1%.
With `CO[C@H]1CCN(c2ccc(C)nn2)[C@H]1Cc1cnn(C)c1`, the values for the Percent Effect in assay [1] and in assay [2] were 1.39% and 3.96%, respectively.
For `Fc1ccc(CN2CCC(c3n[nH]c4ncccc34)CC2)cc1F`, the results for the Percent Effect in assay [1] and in assay [2] were 5.4% and 15.2%, respectively.
The matching figures for `Cc1nc(C2CCCN(C(=O)CO)C2)cc(N2CCOCC2)n1` (stereo not given): -4.78% and 17.9%.
The corresponding values for `Cc1nn(C)c(C)c1C1COCCN1C(=O)Cc1cccc(F)c1` (stereo not given) are 1.67% and -31%.
Regarding `CO[C@@H]1CC[C@H]2[C@H]1OCCN2C(=O)c1ccc(C)o1`, the Percent Effect in assay [1] is 2.26%; in assay [2] it was -16.7%.
The matching figures for `CN(C)C(=O)CSc1nnc(CCNC(=O)OC(C)(C)C)o1`: 2.93% and -59.4%.
For the compound `O=C(NCCNc1ccc(C(F)(F)F)cn1)c1cncc(Br)c1`, the Percent Effect in assay [1] came out at 3.26%; in assay [2], 28.2%.
The matching figures for `COCc1noc(-c2ccc(N(C)Cc3cc(C)no3)nc2)n1`: 0.703% and -7.35%.
The corresponding values for `CN(C)C(=O)CO[C@H]1CN(Cc2ccc(F)cc2)[C@@H]2CCCO[C@H]12` are 5.68% and -22%.
As for `c1cnn(CC2CN(CCc3ccncc3)CCO2)c1` (stereo not given), the Percent Effect in assay [1] is 2.1%; in assay [2], 17.1%.
Regarding `Cc1nc(CN2C[C@@H]3CN(C(=O)c4cccn4C)C[C@@H]3C2=O)cs1`, the Percent Effect in assay [1] was -0.382%; in assay [2], -4.43%.
The matching figures for `CS(=O)(=O)N1CCC(C(=O)NC(Cc2ccsc2)c2ccccn2)CC1` (stereo not given): -1.32% and 14.7%.
The matching figures for `Cc1csc(N2CCN(Cc3cnc(C)s3)CC2C)n1` (stereo not given): 3.68% and 13.7%.
As for `CC(O)CNCc1ccc(OCc2ccc3c(c2)OCCO3)cc1` (stereo not given), the Percent Effect is 1.08% in assay [1] and -37.4% in assay [2].
The corresponding values for `COc1ccccc1-c1noc(CN2CCCC2Cn2cccn2)n1` (stereo not given) are -7.54% and 21.6%.
The matching figures for `Cc1nc(CN(C)C2CCN(Cc3nc4ccccc4s3)C2)no1` (stereo not given): -0.253% and 0.376%.
As for `CCNc1cc2c(nn1)CCN(C(=O)c1cc3nc(C)ccc3o1)C2`, the Percent Effect in assay [1] was -4.95%; in assay [2], -51.6%.
The matching figures for `CCN(CC1CCCO1)C(=O)Nc1cc(C(=O)OC)ccc1F` (stereo not given): -1.37% and 15.3%.
The matching figures for `CNc1cc(C2CCCN2C(=O)c2ccc3oc(=O)n(C)c3c2)ccn1` (stereo not given): 4.04% and 7%.
Consider `CC(NC(=O)COc1ccc(F)cc1)c1nnc2n1CCCCC2` (stereo not given), for which the Percent Effect in assay [1] was found to be 8.46%; in assay [2], 13.1%.
The matching figures for `Cn1cnc(S(=O)(=O)NCCCN2CCCCCC2)c1Cl`: 1.4% and 18.1%.
The matching figures for `COc1ccc(COCC(O)CNC(=O)c2cc(C)cc(C)c2)cc1` (stereo not given): -0.859% and -16.6%.
The corresponding values for `CNC(=O)CC1CCN(Cc2nc(-c3ccc(SC)cc3)oc2C)CC1` are -1.17% and -3.87%.
For `Cc1cc(CNCc2c(C)nn(C)c2N2CCOCC2)no1`, the values for the Percent Effect in assay [1] and in assay [2] were -2.57% and 16.5%, respectively.
The matching figures for `CCOc1nnc(CN2CCOC(CNc3cccnn3)C2)s1` (stereo not given): 4.86% and -50.9%.
Consider `Cn1cc(CN2CCCN(C(=O)c3cc(Cl)cn3C)CC2)cn1`, for which the Percent Effect in assay [1] is -4.75%; in assay [2] it was 22.7%.
For `O=C(CN1CCCCC1Cn1cncn1)NCc1ccccn1` (stereo not given), the Percent Effect was determined as 4.05% in assay [1] and 4.47% in assay [2].
Take `Cn1cnc2c1CCN(Cc1nc(Cc3ccccc3)no1)C2`: the Percent Effect in assay [1] is -1.94%; in assay [2], 15.1%.
In the case of `CC[C@@H]1N(Cc2ccsc2)CCC[C@]12CCC(=O)N2C`, the Percent Effect in assay [1] was -1.82%; in assay [2], 5.09%.
Turning to `CCn1c(C)nnc1CN(C)C1CCN(CCn2cccn2)C1` (stereo not given), the Percent Effect in assay [1] was 1.41%; in assay [2], 12.1%.
The matching figures for `CN(CCN1CCCCCC1)C(=O)c1cc(CN2CCC(O)CC2)on1`: 5.29% and -37.1%.
With `COc1cccc(C2CCCN2C(=O)c2cc3c([nH]c2=O)CCC3)c1` (stereo not given), the Percent Effect in assay [1] was 1.28%; in assay [2], -5.59%.
The corresponding values for `CCc1c(C(=O)N2CCN(CC(N)=O)CC2)cnn1C(C)(C)C` are -2.87% and 2.77%.
The matching figures for `Cn1cc(-c2ncnc3c2CCN(C(=O)N2CCOCC2)CC3)cn1`: -8.2% and -1.95%.
The matching figures for `CC(=O)NC1CCCN(C(=O)Nc2cnc3c(cnn3C(C)C)c2)C1` (stereo not given): -4.11% and 18%.
With `COc1ccc(OC)c(CN2CCCCCC2c2cccs2)c1` (stereo not given), the Percent Effect in assay [1] is -3.22%; in assay [2], -16.4%.
In the case of `Cc1nnc(C(C)N2CCN(Cc3ccc4c(c3)OCO4)CC2)o1` (stereo not given), the Percent Effect in assay [1] was -0.657%; in assay [2], 17.8%.
The corresponding values for `CCNC(=O)N1CCC2(C1)c1ccccc1S(=O)(=O)N2CCC(C)C` (stereo not given) are -0.553% and -1.22%.
The matching figures for `CC(=O)N1CCC(Cc2cnc(-c3c(C)nn(C)c3C)cn2)C1` (stereo not given): -3.46% and -8.45%.
The corresponding values for `O=C(CCc1nc2cccnc2[nH]1)Nc1cccnc1` are -1.77% and -77.4%.
In the case of `Cc1noc([C@@H]2CC[C@@H]3[C@@H](CCN3S(=O)(=O)C3CC3)O2)n1`, the Percent Effect is 0.155% in assay [1] and -17.9% in assay [2].
The corresponding values for `NC(=O)c1cc(C2CCCN(CCCOc3ccccc3)C2)n[nH]1` (stereo not given) are -1.57% and -26%.
The corresponding values for `CSc1ccc(NC(=O)Nc2ccc3c(c2)N(S(C)(=O)=O)CC3)cc1` are -2.32% and -21.8%.
For `CN(Cc1ccsc1)C(=O)c1cccc(NS(C)(=O)=O)c1`, the values for the Percent Effect in assay [1] and in assay [2] were -4.16% and -32.9%, respectively.
The matching figures for `O=C(CCc1cccnc1)N(Cc1ccsc1)CC1CCCO1` (stereo not given): -1.24% and -0.116%.
The corresponding values for `Cc1nc(C)n(C2CCCN(C(=O)COCc3ccccc3)C2)n1` (stereo not given) are -4.95% and -2.76%.
